Screens from PubChem BioAssay.
Hits are enriched below; roughly 1.8% of the tested compounds scored in any of these assays.
PAD4 FP inh: blocks human protein arginine deiminase 4 | Q9UM07 | recombinant PAD4, RCA probe fluorescence polarization | inhibition, % at 6.36 µM | actives 0.41% (n = 330,000) | AID 485272;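 active = percent inhibition above a cutoff equal to the mean of all tested compounds plus 3 SD, cut at about 15% in these data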
Fam108B counter: Fam108B inhibition, counter-screen for RBBP9 inhibitors | recombinant Fam108B, FP-Rh probe fluorescence polarization | inhibition, % at 9.51 µM | actives 0.33% (n = 300,000);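 active = inhibition above the screen mean inhibition plus 3 SD, computed separately per campaign, cut at about 18% in these data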;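 note: inhibitors lower polarization as less probe binds the enzyme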
LYPLA1 inh: LYPLA1 (human) inhibition in PME1 counter-screen | recombinant LYPLA1, FP-Rh probe fluorescence polarization | inhibition, % at 5.9 µM | actives 0.16% (n = 320,000) | AID 2174;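 active = inhibition above the mean of all tested compounds plus 3 SD, set per campaign, cut at about 14% in these data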;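 note: inhibitors block serine hydrolase probe labeling of LYPLA1 so polarization falls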
Target sequence (O75608 whole entry, looked up): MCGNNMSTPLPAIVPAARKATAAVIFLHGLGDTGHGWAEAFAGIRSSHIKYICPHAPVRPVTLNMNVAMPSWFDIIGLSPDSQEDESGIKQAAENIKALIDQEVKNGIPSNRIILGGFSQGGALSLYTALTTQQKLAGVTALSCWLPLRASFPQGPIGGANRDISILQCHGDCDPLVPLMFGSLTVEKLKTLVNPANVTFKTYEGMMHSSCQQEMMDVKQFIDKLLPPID
PME-1 inh: PME-1 (human) inhibition. AID 2130. recombinant PME-1, FP-Rh probe fluorescence polarization. inhibition, % at 5.9 µM. actives 0.53% (n = 320,000);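 active = inhibition above the campaign mean of all compounds plus 3 SD, cut at about 26% in these data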;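 note: competitive labeling of PME-1 active site by serine hydrolase directed probe; inhibitors block probe labeling so polarization falls and inhibition rises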
GSTO1 counter: counter-screen for RBBP9 inhibitors: inhibitors of human GSTO1; recombinant GSTO1, activity-based probe fluorescence polarization; inhibition, % at 5.96 µM; actives 1.1% (n = 300,000); P78417;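 active = inhibition above the campaign mean inhibition plus 3 SD, cut at about 35% in these data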
Target sequence (P78417 whole entry, looked up): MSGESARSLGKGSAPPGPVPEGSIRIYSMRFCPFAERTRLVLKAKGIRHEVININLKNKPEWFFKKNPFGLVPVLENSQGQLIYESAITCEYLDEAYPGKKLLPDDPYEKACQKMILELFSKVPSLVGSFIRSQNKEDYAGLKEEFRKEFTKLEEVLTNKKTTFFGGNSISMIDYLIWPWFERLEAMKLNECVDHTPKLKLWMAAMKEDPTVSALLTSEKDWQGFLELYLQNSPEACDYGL
LYPLA2 counter: counter-screen for PME1 inhibitors: inhibitors of human LYPLA2 | actives 0.38% (n = 320,000) | recombinant LYPLA2, FP-Rh probe fluorescence polarization | O95372 | inhibition, % at 5.9 µM;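 active = inhibition above the screen-wide mean plus 3 SD, limit set per campaign, cut at about 26% in these data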
Target sequence (O95372 whole entry, looked up): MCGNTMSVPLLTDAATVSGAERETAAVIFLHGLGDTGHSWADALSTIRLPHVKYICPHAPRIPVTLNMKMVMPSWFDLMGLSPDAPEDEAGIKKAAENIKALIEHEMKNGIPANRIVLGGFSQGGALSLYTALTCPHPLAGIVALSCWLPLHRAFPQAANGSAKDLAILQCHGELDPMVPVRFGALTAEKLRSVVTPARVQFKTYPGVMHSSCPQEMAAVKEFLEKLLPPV
GSTO1 confirm: confirmation of human GSTO1 inhibitors; shares compounds with GSTO1 counter; recombinant GSTO1, probe fluorescence polarization; inhibition, % at 5.96 µM; actives 54% (n = 2,400); AID 2176;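 active = inhibition above the primary screen's cutoff, its mean inhibition plus 3 SD, cut at about 35% in these data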;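 note: loss of polarization as inhibitors block binding of rhodamine sulfonate ester activity probe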
GSTO1 ABPP inh: blocks recombinant human glutathione S-transferase omega 1 | inhibition, % at 1 µM | recombinant GSTO1, gel ABPP SE-Rh probe fluorescence | actives 30% (n = 130) | AID 463110 | shares compounds with GSTO1 counter;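 active = inhibition of the enzyme GSTO1 above about 75%, limit read from the data; inactive = inhibition below that limit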
Each line names hits and unclear results; the compound was inactive in the other large screens (follow-up assays come after a bar, where shown).

Cc1ccc(O)c(O)c1	GSTO1 counter 55 | GSTO1 confirm inactive
CCCc1ncc(CN2CCCC(C(=O)Nc3ccc(-c4cccc(OC)c4)cc3)C2)cn1 (centres undefined)	none
CC(=O)c1ccc(NC(=O)CC(C)S(=O)(=O)c2ccc3c(c2)CCN3C(C)=O)cc1 (centres undefined)	none
O=C(c1cc2ccccc2oc1=O)N(c1ccccc1)C1C=CS(=O)(=O)C1 (centres undefined)	none
COc1ccc(CCn2c(C)cc(C(=O)COC(=O)c3cnc(C)cn3)c2C)cc1	none
COCCNC(=O)c1c(N)n(CCC2=CCCCC2)c2nc3ccccc3nc12	GSTO1 counter 42.0 | GSTO1 confirm inactive
CCCC(=O)Nc1cc(C(=O)N(C)CC(OC)OC)ccc1S(=O)(=O)c1ccc(C)cc1	none
CC1=CC(C)(C)Nc2ccc(OC(=O)CN3C(=O)CCC3=O)cc21	GSTO1 counter 62 | GSTO1 confirm inactive
COc1cc(/C=C2\CC/C(=C\c3cc(OC)c(O)c(OC)c3)C2=O)cc(OC)c1O	GSTO1 counter 38 | GSTO1 confirm inactive
COc1ccccc1N(CC1CO1)S(=O)(=O)c1ccccc1 (centres undefined)	GSTO1 counter 85.3 | GSTO1 confirm 78.1 | GSTO1 ABPP inh inactive
COc1ccccc1N1CCN(C(=O)c2cc3c(s2)CCC3)CC1	none
CCOc1cc(Br)c(/C=C2/C(=O)N(C)C(=S)N2CC(=O)OC)cc1OC	none
NNc1nc2c(F)cccc2s1	none
Cc1ccccc1N(Cc1cc(=O)[nH]c2ccccc12)C(=O)C(C)C	none
Cc1cc(C)c(OCC(=O)N(C)CC(=O)Nc2ccc(N3CCOCC3)cc2)c(C)c1	none
Cc1nc(C)c(-c2csc(N)n2)s1	GSTO1 counter 39.3 | GSTO1 confirm inactive
O=C(CCl)N1c2ccccc2CCc2ccccc21	GSTO1 counter 69 | GSTO1 confirm 85 | GSTO1 ABPP inh inactive
CC(Cl)C(=O)N1c2ccccc2CCc2ccccc21 (centres undefined)	none
COc1ccc(S(=O)(=O)n2cccc2)c(OC)c1	none
COc1ccc(NC(=S)NC(=O)c2ccc(Br)o2)cc1	GSTO1 counter 45 | GSTO1 confirm inactive
O=C(O)/C=C/C(=O)Nc1ccc(S(=O)(=O)Nc2nccs2)cc1	none
CO/N=C/C(=N\Nc1ccc(C)cc1)C(=O)c1ccc(OC)cc1	none
O=CN1CCCN(C(=O)CC2C(=O)NCCN2Cc2cccc(Oc3ccccc3)c2)CC1 (centres undefined)	none
Cc1ccc(C(=O)NCC(=O)OCC(=O)Nc2cc(S(=O)(=O)N3CCOCC3)ccc2C)cc1	none
CC(=O)N1N=C(c2ccccc2OC(=O)/C=C/c2ccccc2)CC1c1ccccc1 (centres undefined)	none
CCCCN(C(=O)c1cccc(-n2cccc2)c1)c1c(N)n(Cc2ccccc2)c(=O)[nH]c1=O	GSTO1 counter 57.9 | GSTO1 confirm inactive
O=C(NCC1CCCO1)NC1(C(F)(F)F)Oc2ccccc2O1 (centres undefined)	GSTO1 counter 52 | GSTO1 confirm inactive
O=C(NNC(=O)c1cccnc1)NC1CCCCC1	none
CC(C)=NOc1cc(NC(=O)CCl)cc([N+](=O)[O-])c1	GSTO1 counter 80.0 | GSTO1 confirm 99.5
CCOc1ccc(/C=N/Nc2ccccc2)cc1	GSTO1 counter 41 | GSTO1 confirm inactive
COc1cccc(CNC(=O)c2cc(S(=O)(=O)N3CCOCC3)ccc2N2CCCC2)c1	none (no result: Fam108B counter, GSTO1 counter)
CCOc1ccc(S(=O)(=O)NCc2cccnc2)cc1C(C)C	none
CC(=O)c1ccc(-n2c(=O)[nH]c(=O)c3c(N)c(C(=O)c4ccc(Cl)cc4)sc32)cc1	none
CC1(OC(=O)C2CCCC2)C(=O)C=C2C=C(c3ccsc3)N(CCCCO)C=C2C1=O (centres undefined)	GSTO1 counter 44 | GSTO1 confirm inactive
CCCC[n+]1ccn(C2=C([O-])c3ccccc3C(=O)/C2=N\S(=O)(=O)c2ccc(Cl)cc2)c1	GSTO1 counter 75.3 | GSTO1 confirm 70.7
COc1ccc([C@H]2CC(=O)C=C(/C=C/c3ccc(C(F)(F)F)cc3)C2)cc1	none (no result: Fam108B counter, GSTO1 counter)
O=C1c2ccccc2C(=O)C12OC(c1ccccc1)C1(C(=O)c3ccccc3C1=O)C2c1ccc([N+](=O)[O-])cc1 (centres undefined)	none
Cc1ccc(-c2csc3ncn(CC#N)c(=O)c23)cc1C	GSTO1 counter 39 | GSTO1 confirm inactive
O=C(O)c1ccccc1Nc1ccnc(C(F)(F)F)c1	none
O=C(O)c1cc([N+](=O)[O-])ccc1Nc1ccccc1	none
CC1=NN(c2ccc(C(F)(F)F)cn2)C(=O)C1	GSTO1 counter 44 | GSTO1 confirm inactive
Cc1cc(NC(=O)Cc2cccs2)no1	GSTO1 counter 44.5 | GSTO1 confirm inactive
CC1CN(Cc2csc(-c3ccc(Cl)cc3)n2)CC(C)O1 (centres undefined)	none
CCC1OC23CCCCC2C(C#N)(C(=N)O3)C1(C#N)C#N (centres undefined)	none
CCNC(=O)N1c2ccc(OCC)cc2C(C)=CC1(C)C	none
Cn1c2ccc(Cl)cc2c2nc3ccccc3nc21	GSTO1 counter 76 | GSTO1 confirm inactive
CN=c1scc(C)n1/N=C/c1ccc(O)c(O)c1O	GSTO1 counter 73.8 | GSTO1 confirm inactive
CC1=NN(c2ccc(Br)cc2)C(=O)/C1=C/c1cccs1	GSTO1 counter 45 | GSTO1 confirm inactive
COc1ccc(CCNC(=O)c2ccc3nc(-c4ccco4)c(-c4ccco4)nc3c2)cc1OC	GSTO1 counter 38.9 | GSTO1 confirm inactive
COc1ccc([N+](=O)[O-])cc1N(CC1CO1)S(=O)(=O)c1ccc(C)cc1 (centres undefined)	GSTO1 counter 87.6 | GSTO1 confirm 98.2 | GSTO1 ABPP inh inactive
CC1(C)Cc2c(c(N3CCOCC3)nc3sc4c(NCc5ccccc5)nnnc4c23)CS1	none
O=C1C(c2ccccc2)=[N+]([O-])c2ccccc21	GSTO1 counter 63.9 | GSTO1 confirm 48.2
COc1cc(CNc2ccc(O)cc2)cc(Br)c1OCc1ccccc1	GSTO1 counter 53 | GSTO1 confirm inactive
O=C(Nc1ccc2c(c1)OCO2)NC1(C(F)(F)F)Oc2ccccc2O1	GSTO1 counter 48 | GSTO1 confirm inactive
COc1ccc(Nc2ccc3c(c2)=NC2(CCCCC2)[N+]=3[O-])cc1	GSTO1 counter 54 | GSTO1 confirm inactive
CC(=O)C1=C(C)OC2(O)c3ccccc3C(=O)C12O (centres undefined)	GSTO1 counter 72 | GSTO1 confirm 80
Oc1ccc(CCNc2c3ccccc3nc3ccccc23)cc1O	GSTO1 counter 47.8 | GSTO1 confirm inactive
